According to PubChem BioAssay (NCATS):
Inconclusive results are not listed. Entries that show only a call come without a potency. Activity calls are given as the source filed them. Calls come from the whole dose curve; as a rule, active = well fitted curve in the direction sought with a large enough effect; inconclusive = small, poorly fitted or top-dose-only effect, or another doubt; inactive = no such curve, though single readings can be large; an effect the other way counts as inactive or inconclusive.

What was measured:
[1] = target: Luciferin 4-monooxygenase (Photinus pyralis) (UniProt P08659); test: Biochemical firefly luciferase enzyme assay for NPC (AID 624030); note: nearly all actives have a fitted effect of over 70% in size; note: potency is the fitted concentration of half-maximal effect
Method in brief: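 Purified P. pyralis luciferase at 10 nM in 50 mM Tris Acetate (final), luminescence read within 5 minutes of enzyme addition to compounds. Activity normalised to PTC124 versus DMSO; concentration-response curves classed by r2, magnitude and activity.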

[2] = S16 Schwann cell viability assay (CellTiter-Glo assay) (AID 624031); note: nearly all actives have a fitted effect of over 70% in size; note: potency is the fitted concentration of half-maximal effect
Method in brief: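 Concentration-effect curves come from CellTiter-Glo luminescence of S16 rat Schwann cells after 24 h compound exposure. Each reading was normalized to DMSO wells (0%) and wells without cells, and curves were ranked by r2 and response magnitude.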

[3] = target: Voltage-gated inwardly rectifying potassium channel KCNH2 (Homo sapiens) (UniProt Q12809); test: qHTS Assay for Small Molecule Inhibitors of the Human hERG Channel Activity (AID 588834);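 note: top concentration of the series differs between compounds; lower thallium flux fluorescence means stronger hERG block; nearly all actives have a fitted effect of over 50% in size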
Method in brief: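 Thallium-flux (FluxOR) read-out on FDSS: fluorescence read 10 s before and 2 min after stimulation buffer. hERG-BacMam-transduced U2OS cells, compound exposure about 10 min. AC50 by standard Hill equation.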

Chain of Luciferin 4-monooxygenase (Photinus pyralis) (P08659 whole entry, looked up): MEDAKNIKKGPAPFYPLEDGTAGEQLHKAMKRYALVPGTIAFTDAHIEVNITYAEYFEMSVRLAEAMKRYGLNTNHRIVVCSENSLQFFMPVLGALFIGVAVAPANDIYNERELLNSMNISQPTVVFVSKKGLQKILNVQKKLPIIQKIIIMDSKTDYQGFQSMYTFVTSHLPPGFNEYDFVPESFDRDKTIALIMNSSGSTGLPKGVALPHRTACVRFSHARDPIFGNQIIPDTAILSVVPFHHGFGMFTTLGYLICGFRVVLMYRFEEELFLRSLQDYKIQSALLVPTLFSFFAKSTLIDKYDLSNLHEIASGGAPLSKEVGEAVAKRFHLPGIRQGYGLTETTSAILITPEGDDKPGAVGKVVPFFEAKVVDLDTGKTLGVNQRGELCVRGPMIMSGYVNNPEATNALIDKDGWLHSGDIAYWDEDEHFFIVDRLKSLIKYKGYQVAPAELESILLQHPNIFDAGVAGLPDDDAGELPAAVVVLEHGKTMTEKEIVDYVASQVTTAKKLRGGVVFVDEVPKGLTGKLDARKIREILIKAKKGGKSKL
Chain of Voltage-gated inwardly rectifying potassium channel KCNH2 (Homo sapiens) (Q12809 whole entry, looked up): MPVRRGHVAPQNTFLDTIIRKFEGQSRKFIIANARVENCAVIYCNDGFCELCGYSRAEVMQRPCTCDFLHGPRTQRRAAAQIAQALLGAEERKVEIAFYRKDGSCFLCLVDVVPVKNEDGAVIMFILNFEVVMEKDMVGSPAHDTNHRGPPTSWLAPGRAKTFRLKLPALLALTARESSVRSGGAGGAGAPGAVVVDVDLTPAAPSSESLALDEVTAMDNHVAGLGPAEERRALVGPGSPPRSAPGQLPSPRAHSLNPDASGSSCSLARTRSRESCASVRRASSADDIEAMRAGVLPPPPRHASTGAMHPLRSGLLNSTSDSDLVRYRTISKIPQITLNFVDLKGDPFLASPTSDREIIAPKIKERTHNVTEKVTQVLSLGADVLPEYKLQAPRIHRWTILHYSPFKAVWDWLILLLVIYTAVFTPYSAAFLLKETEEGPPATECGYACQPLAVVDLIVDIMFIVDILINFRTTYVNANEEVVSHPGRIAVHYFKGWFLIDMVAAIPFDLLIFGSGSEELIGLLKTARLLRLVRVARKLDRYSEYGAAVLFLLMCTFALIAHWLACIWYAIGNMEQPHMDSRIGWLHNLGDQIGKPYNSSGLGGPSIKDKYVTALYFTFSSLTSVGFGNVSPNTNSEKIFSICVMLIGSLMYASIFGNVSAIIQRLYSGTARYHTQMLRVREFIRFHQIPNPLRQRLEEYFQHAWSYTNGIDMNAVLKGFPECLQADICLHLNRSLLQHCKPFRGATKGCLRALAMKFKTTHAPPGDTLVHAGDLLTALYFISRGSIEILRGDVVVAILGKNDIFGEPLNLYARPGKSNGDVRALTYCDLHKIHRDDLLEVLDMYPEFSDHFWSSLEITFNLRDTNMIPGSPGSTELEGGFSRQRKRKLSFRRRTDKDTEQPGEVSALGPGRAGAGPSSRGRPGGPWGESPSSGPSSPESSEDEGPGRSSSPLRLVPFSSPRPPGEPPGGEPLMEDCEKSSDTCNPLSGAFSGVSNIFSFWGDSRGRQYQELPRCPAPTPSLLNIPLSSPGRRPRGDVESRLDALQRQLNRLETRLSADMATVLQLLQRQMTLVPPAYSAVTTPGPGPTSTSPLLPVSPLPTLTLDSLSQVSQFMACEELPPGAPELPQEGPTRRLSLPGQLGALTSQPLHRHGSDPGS

Row | SMILES | Potency [1] | Potency [2] | Potency [3]
1 | CCC1C(=O)OCC1Cc1cncn1C (configuration not stated) | inactive | inactive | –
2 | CCOc1ccc2nc(S(N)(=O)=O)sc2c1 | – | inactive | inactive
3 | CCOC(=O)c1ccccc1O | inactive | inactive | inactive
4 | CN1CCN(c2cc3c(nn2)Oc2ccccc2N3C)CC1 | – | inactive | inactive
5 | O=C(CCN1CCN(CCO)CC1)N1c2ccccc2Sc2ccc(C(F)(F)F)cc21 | inactive | inactive | –
6 | CCCCC[C@H](O)/C=C/[C@@H]1[C@@H](C/C=C\CCCC(=O)O)[C@@H](O)C[C@H]1O | inactive | inactive | inactive
7 | Cc1ccc(C(=O)c2ccc(CC(=O)O)n2C)cc1 | – | inactive | inactive
8 | Cc1c(Nc2ncccc2C(=O)O)cccc1C(F)(F)F | – | inactive | inactive
9 | CO[C@@]1(NC(=O)Cc2cccs2)C(=O)N2C(C(=O)O)=C(COC(N)=O)CS[C@@H]21 | inactive | – | –
10 | CC(=O)[C@]1(O)Cc2c(O)c3c(c(O)c2[C@@H](O[C@H]2C[C@H](N)[C@H](O)[C@H](C)O2)C1)C(=O)c1c(O)cccc1C3=O | – | inactive | inactive
11 | N=c1ccn2c(n1)O[C@H]1[C@H](O)[C@@H](CO)O[C@H]12 | inactive | inactive | inactive
12 | c1ccc2sc(SN3CCOCC3)nc2c1 | – | inactive | inactive
13 | CC(N)C(=O)OC(C)(C)Cc1ccc(Cl)cc1 (configuration not stated) | inactive | inactive | –
14 | C[S+](CC[C@H](N)C(=O)O)C[C@H]1O[C@@H](n2cnc3c(N)ncnc32)[C@H](O)[C@@H]1O (some centres not stated) | inactive | inactive | inactive
15 | Oc1c(Br)cc(Br)c2cccnc12 | inactive | inactive | inactive
16 | CCCCCCCCCCCC(=O)[O][Sn]([CH2]CCC)([CH2]CCC)[O]C(=O)CCCCCCCCCCC | – | inactive | inactive

Row | SMILES | Potency [1] | Potency [2] | Potency [3]
17 | O=C(O)COc1ccc(C(=O)c2cccs2)c(Cl)c1Cl | inactive | inactive | inactive
18 | CC(=O)c1ccc(OCC(=O)N2CCCCC2)cc1 | inactive | – | –
19 | CC1OC1P(=O)(O)O (configuration not stated) | inactive | inactive | –
20 | CN1[C@@H]2CC[C@H]1CC(OC(=O)C(CO)c1ccccc1)C2 (some centres not stated) | – | inactive | –
21 | COc1cc(/C=C/C(=O)N2CCN(CC(=O)N3CCCC3)CC2)cc(OC)c1OC | inactive | inactive | inactive
22 | O=C(Nc1ccc(C(=O)O)c(O)c1)c1ccccc1 | – | inactive | inactive
23 | Cc1c(N)c(=O)n(-c2ccccc2)n1C | inactive | – | –
24 | [O-][n+]1ccccc1SSc1cccc[n+]1[O-] | 2.56 µM (active) | 12.8 µM (active) | inactive
25 | O=C1CN(/N=C/c2ccc(-c3ccc([N+](=O)[O-])cc3)o2)C(=O)N1 | inactive | inactive | –
26 | Nc1ccc(C(=O)O)c(O)c1 | inactive | inactive | inactive
27 | N=C(N)N | inactive | – | –
28 | NC(=O)C(c1ccccc1)(c1ccccc1)[C@@H]1CCN(CCc2ccc3c(c2)CCO3)C1 | inactive | inactive | –
29 | Cc1[nH]cnc1CN1CCc2c(c3ccccc3n2C)C1=O | inactive | inactive | –
30 | CCCSc1ccc2nc(NC(=O)OC)[nH]c2c1 | – | inactive | inactive
31 | COc1ccc(-c2cc(=S)ss2)cc1 | – | inactive | inactive
32 | COc1cc(/C=C/C(=O)CC(=O)/C=C/c2ccc(O)c(OC)c2)ccc1O | – | inactive | –
